The campaign covered roughly 1,400 compounds. About 30 (2%) were called active. Roughly 15% stayed inconclusive and do not appear here. Calls come from the whole dose curve; as a rule, active = well fitted inhibition curve with a large enough effect; inconclusive = small, poorly fitted or top-dose-only effect; inactive = flat fitted curve, though single readings scatter. What follows is part of a selection rich in actives, with near analogues and random picks from the rest.
% is set by controls: 0 for no effect and ±100 for the full control effect; potency is the fitted concentration of half-maximal effect.

A short description of this test: Firefly Luciferase Counterscreen for Inhibitors of ATXN expression. The settings on record: luminescence; series mostly up to 57.5 µM; activity change, negative = inhibition: at the top concentration. An excerpt:
University of Utah School of Medicine, Salt Lake City, Utah
Spinocerebellar ataxia type 2 (SCA2) is a multisystem neurodegenerative disease caused by a dominantly acting mutation leading to expansion of a polyQ domain in the ataxin-2 protein (ATXN2). SCA2 patients develop progressive ataxia and later lose function in other neuronal systems. Prominent parkinsonian signs develop in some patients. Like many neurodegenerative disorders, no symptomatic or disease-modifying treatments are known.
The primary objective of the proposed research is to identify compounds inhibiting ATXN2 expression and to test them for efficacy in SCA2 mouse models. We have developed a cell-based assay paired with an in vivo mouse model using identical luciferase expression constructs. This approach takes advantage of an ATXN2-luciferase transgene, with the luciferase gene flanked by the upstream and downstream portions of the ATXN2 gene. Here we describe a 5-7 dose quantitative high thoroughput screen (qHTS) for compounds lowering ATXN2 expression. We screened the NIH Molecular Libraries Small Molecule Repository (MLSMR) and NCGC's mechanistically annotated (MIPE) and drug repurposing (NPC) collections of compounds for lowering expression of an ATXN2-luciferase reporter in HEK-293 cells. The assay is a multiplexed cell viability assay to ensure target reduction in the absence of cytotoxicity. Secondary qHTS assays included a CMV-luciferase reporter expressed in HEK-293 cells as well as a biochemical assay using recombinant luciferase to detect inhibitors of the reporter enzyme. Compounds that inhibit ATXN2 expression but is not cytotoxic were selected for confirmatory and secondary screens.
PROTOCOL TABLE (as described by Inglese J, Shamu CE and Guy RK. 2007)
SEQUENCE No. (e.g., 1, 2, 3, etc.); […] (e.g., Cells, Incubation, Reagent, etc.); VALUE; DESCRIPTION.
2; Compounds; 23 nL; Kalypsis pintool (Wako USA) equipped with a 1536-well pin head.
3; Enzyme; 1 uL; recombinant firefly luciferase (prepared in 50 mM Tris HCl pH7.5, 10 mM MgCl2, 0.05% BSA, 0.01% Tween20) at final concentration of 10 nM. Wells containing buffer only were used as control (set as 100% inhibition when normalizing data).
4; Incubation; 10 min; room temperature.
5; Detection; Luminescence; Viewlux plate reader (PerkinElmer).
NOTES (numbers refer to Sequence numbers above)
1. Luciferase substrate is added to 1536 well, Greiner white assay plate. Evaporation was prevented by covering assay plates with metal lids containing holes to allow gas diffusion.
2. Compounds were added in a dose response manner with the final concentrations of 57, 11.4, 2.28, 0.46, 0.091, 0.018, 0.0037 uM. Vehicle-only plates, with DMSO being pin-transferred to columns 5-48, were inserted uniformly at the beginning and the end of each library to monitor and record any shifts in assay performance.
3. Recombinant firefly luciferase (10 nM final concentration) is added to the assay plate.
5. End-point luminescence is then measured on the Viewlux (PerkinElmer) imager equipped with a clear emission filter using a 2 sec exposure.
Inglese J, Shamu CE and Guy RK, Reporting data from high throughput screening of small molecule libraries, Nature Chemical Biology, 2007, 3(8): 438-441. doi.org/10.1038/nchembio0807-438.
(In general: Counterscreens check selectivity or assay interference.)
With `COC1CC(C)C(OC)c2cc(O)cc(c2O)NC(=O)C(C)=CC=CC(C)C(OC(N)=O)C(C)=CC(C)C1OC` (stereo not given), the “activity change, negative = inhibition” value was -11.5% (inactive).

On to `CC(Oc1ccc(F)cc1)C(=O)Nc1nc(-c2ccccn2)cs1` (stereo not given), for which the “activity change, negative = inhibition” value was -4.9% (inactive).

Take `Cc1ccc(-c2cn(-c3ccc(OC(F)F)cc3)c3[n+]2CCCCC3)cc1`: the “activity change, negative = inhibition” value was -0.299% (inactive).

For `CN(c1ccccc1)S(=O)(=O)c1cccc(NC(=O)c2cc(=O)c3ccccc3o2)c1`, the “activity change, negative = inhibition” value is -0.345% (inactive).

As for `O=C(N/N=C(\c1ccccc1)c1ccccn1)c1ccccc1Cl`, the “activity change, negative = inhibition” value was -10.3% (inactive).

In the case of `O=C(Nc1nc(-c2ccccn2)cs1)c1ccccc1-n1cnnn1`, the “activity change, negative = inhibition” value was -18.3% (inactive).

Turning to `COc1ccc(C(=O)c2sc(Nc3ccccc3)nc2N)cc1OC`, the “activity change, negative = inhibition” value was -16.4% (inactive).

On to `Cc1ccc(C(NC(=O)C2CCN(Cc3ccc(Cl)c(Cl)c3)CC2)c2ccccn2)cc1` (stereo not given), for which the “activity change, negative = inhibition” value is -2.96% (inactive).

Consider `S=C(Nc1cc(Cl)ccc1Oc1ccccc1)N1CCN(c2ccccn2)CC1`, for which the “activity change, negative = inhibition” value was -1.6% (inactive).

With `CN1OC[C@@H]2CN[C@H](c3ccc(-c4cc5ccccc5o4)cc3)C[C@@H]21`, the Potency is 0.316 µM (active).

Take `COc1cccc(/C=N/NC(=O)c2c(C)nc3ccc(Cl)cn23)c1O`: the “activity change, negative = inhibition” value was -11.2% (inactive).

As to `COc1ccccc1N(CC(=O)N/N=C/c1c(O)ccc2ccccc12)S(C)(=O)=O`, the “activity change, negative = inhibition” value was -10.5% (inactive).

With `CSCc1nnc(NC(=O)c2ccc(S(=O)(=O)N3CCCCC3C)cc2)o1` (stereo not given), the “activity change, negative = inhibition” value was -18.2% (inactive).

As to `O=[N+]([O-])c1ccc(NC(c2ccccc2)c2ccc3cccnc3c2O)cc1` (stereo not given), the “activity change, negative = inhibition” value is 0.892% (inactive).

With `CCCCOc1ccc(C(=O)NNC(=S)NC(=O)CC)cc1`, the “activity change, negative = inhibition” value is -3.45% (inactive).

`Cc1ccc(Cl)cc1N1CCN(C(=O)CCS(=O)(=O)c2ccc3c(c2)NC(=O)CO3)CC1`: the “activity change, negative = inhibition” value is 2.23% (inactive).

With `CCc1ccc(NC(=O)COc2ccc(/C=C(/C#N)c3nc4ccccc4[nH]3)cc2OC)cc1`, the “activity change, negative = inhibition” value was 2.59% (inactive).

As for `COC(=O)c1sc(NC(=O)c2ccc(OC)cc2OC)nc1C`, the Potency is 0.1 µM (active).

For the molecule `N#Cc1nc(Cc2cccc3ccccc23)oc1NCc1ccc(F)cc1`, the “activity change, negative = inhibition” value is -1.45% (inactive).

Consider `COc1ccc2oc(/C=C/N(C)C)c(C(=O)c3ccc(Cl)cc3)c2c1`, for which the “activity change, negative = inhibition” value is -4.4% (inactive).

As to `CC(=O)Oc1ccc(N(C(C)=O)S(=O)(=O)c2ccc(Cl)cc2)c2ccccc12`, the “activity change, negative = inhibition” value is -17.1% (inactive).

Consider `O=C(CNC(=O)c1ccccc1Br)N/N=C/c1ccccc1O`, for which the “activity change, negative = inhibition” value was -5.02% (inactive).

In the case of `CC1=NN(c2nc3ccccc3[nH]2)C(=O)C1Cc1ccccc1` (stereo not given), the Potency was 25.1 µM (active).

As for `CC1(C)C(C=C(Cl)Cl)C1C(=O)Nc1ccc([N+](=O)[O-])cc1` (stereo not given), the “activity change, negative = inhibition” value is -1% (inactive).

As to `Cn1c(CO)cnc1SCC(=O)c1ccc(Br)cc1`, the “activity change, negative = inhibition” value is -8.93% (inactive).

With `Cc1cc2oc3ccc(NCCC4CCCN4C)cc3c(=O)c2cc1C` (stereo not given), the Potency is 6.31 µM (active).

For `Cc1ccccc1N=Nc1ccc(O)c2ncccc12`, the “activity change, negative = inhibition” value is -2.38% (inactive).

Take `Cc1ccc(OCCCC(=O)NNC(=O)c2ccccn2)cc1`: the “activity change, negative = inhibition” value was -1.95% (inactive).

`O=C(NCc1ccccc1)c1ccc(C(=O)N(C2CCCCC2)C2CCCCC2)cc1`: the “activity change, negative = inhibition” value was 0.27% (inactive).

Regarding `CCn1c2ccccc2c2cc(/C=N/NC(=O)c3ccccc3)ccc21`, the “activity change, negative = inhibition” value is -10% (inactive).

On to `COc1cc(/C=N\NC(=O)CC#N)ccc1OC/C=C/c1ccccc1`, for which the “activity change, negative = inhibition” value was -3.57% (inactive).

For the molecule `COc1ccc(C(NC(C)=O)c2cc(Cl)c3cccnc3c2O)cc1OC` (stereo not given), the “activity change, negative = inhibition” value was -18.1% (inactive).

In the case of `CC(=O)Oc1ccc(N(C(C)=O)S(=O)(=O)c2ccc(C)cc2C)c2ccccc12`, the “activity change, negative = inhibition” value is -6.82% (inactive).

Consider `Cc1ccccc1C(=O)N/N=C/c1ccc([N+](=O)[O-])s1`, for which the Potency is 3.55 µM (active).

Turning to `CC(C)C1C(=O)N(Cc2cn(CCC3OCCO3)nn2)CCS(=O)(=O)N1Cc1ccc(-c2ccc(Cl)cc2)cc1` (stereo not given), the “activity change, negative = inhibition” value is -3.28% (inactive).

For `CCCCn1c(=N)n(CCOc2ccc(C)cc2)c2ccccc21`, the “activity change, negative = inhibition” value was 2.78% (inactive).

On to `CC[C@H]1CN2CCc3cc(OC)c(OC)cc3C2C[C@@H]1C[C@H]1NCCc2cc(OC)c(OC)cc21` (stereo not given in full), for which the “activity change, negative = inhibition” value was 3.56% (inactive).

On to `Cc1nc2ccccc2n1/N=C/c1ccc([N+](=O)[O-])o1`, for which the “activity change, negative = inhibition” value is -2.11% (inactive).

With `CC1(C)Cc2ccccc2C(NNC(=O)c2ccccn2)=N1`, the “activity change, negative = inhibition” value is 0.45% (inactive).

Consider `CCc1nc2c(OCc3ccc(Cl)cc3)cccn2c1N(C=O)Cc1ccc(OC)cc1`, for which the “activity change, negative = inhibition” value was -3.69% (inactive).

As to `CC(=NNc1nc2ccccc2o1)c1ncccn1`, the Potency was 14.1 µM (active).

Consider `COc1ccc(CC(N)c2csc(NC(=O)c3cccc(OC(F)(F)F)c3)n2)cc1` (stereo not given), for which the “activity change, negative = inhibition” value is -2.7% (inactive).

On to `COc1ccc(C(=O)NNC(=S)NC(=O)c2ccccc2)cc1`, for which the “activity change, negative = inhibition” value was -14.8% (inactive).

For the molecule `Cc1sc2ncnc(NCC(O)c3ccc([N+](=O)[O-])cc3)c2c1C` (stereo not given), the “activity change, negative = inhibition” value is -0.514% (inactive).

As for `O=C(Nc1nc(-c2ccccn2)cs1)c1ccc(F)c(S(=O)(=O)N2CCOCC2)c1`, the “activity change, negative = inhibition” value is -19.5% (inactive).

As to `Cc1ccc(S(=O)(=O)Nc2ccc(O)c3cccnc23)cc1`, the “activity change, negative = inhibition” value is -7.92% (inactive).

Turning to `O=C(NCc1ccccc1Cl)C1CCCN(C(=O)Nc2ccc(F)cc2)C1` (stereo not given), the “activity change, negative = inhibition” value was -2.7% (inactive).

Regarding `O=C(NC1=CC(=O)c2ccccc2C1=O)c1ccccc1`, the Potency is 12.6 µM (active).

Consider `O=C(Nc1ccccc1C(=O)Nc1nnc(C(F)(F)F)s1)c1ccccc1Cl`, for which the Potency is 22.4 µM (active).

With `O=C(Nc1ccc(N2CCN(C(=O)c3cccs3)CC2)c(Cl)c1)c1cccnc1`, the “activity change, negative = inhibition” value was -0.903% (inactive).

These data come from PubChem BioAssay AID1745846 (National Center for Advancing Translational Sciences (NCATS), 2022).
